In PubChem BioAssay (Tox21):
Results filed as inconclusive are left out. The source made the active and inactive calls. Unless noted, the call rests on the fitted dose curve; in most records, active means well fitted curve in the direction sought with a large enough effect in the repeat runs; inconclusive means weak or mixed curves; inactive means no such curve, though single readings can be large; an effect the other way counts as inactive or inconclusive.

Tests used:
[1] = qHTS assay to identify small molecule antagonists of the glucocorticoid receptor (GR) signaling pathway - cell viability counter screen (AID 720693); further: nearly all actives have a fitted effect of over 55% in size
[2] = qHTS assay for identifying genotoxic compounds that show differential cytotoxicity against isogenic chicken DT40 cell lines with known DNA damage response pathways - Rev3 mutant cell line (AID 743014); further: nearly all actives have a fitted effect of over 55% in size; further: potency means the concentration at half of the fitted maximal effect
[3] = qHTS assay to identify small molecule antagonists of the androgen receptor (AR) signaling pathway - cell viability counter screen (AID 743033; further: nearly all actives have a fitted effect of over 45% in size)
[4] = qHTS assay to identify small molecule antagonists of the androgen receptor (AR) signaling pathway using the MDA cell line - cell viability counter screen (AID 743041; further: nearly all actives have a fitted effect of over 45% in size)
Summary of the method: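 Cytotoxicity counter screen: MDA-kb2 AR-luc cells, compound + R1881, 16 h, 37C, 0% CO2; CellTiter-Fluor added at 15.5 h, fluorescence read after 30 min.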

[5] = qHTS assay for identifying genotoxic compounds that show differential cytotoxicity against isogenic chicken DT40 cell lines with known DNA damage response pathways - wild type cell line (AID 743012); further: nearly all actives have a fitted effect of over 60% in size
Summary of the method: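 Viability by ATP luminescence (CellTiter-Glo, 30 min RT) after 40 h compound treatment at 37 C/5% CO2, using 300 parental DNA repair-proficient DT40 cells per well.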

[6] = qHTS assay for identifying genotoxic compounds that show differential cytotoxicity against isogenic chicken DT40 cell lines with known DNA damage response pathways - Rad54/Ku70 mutant cell line (AID 743015); further: nearly all actives have a fitted effect of over 60% in size; further: potency means the concentration at half of the fitted maximal effect
[7] = target: Androgen receptor (Homo sapiens) (UniProt P10275); test: qHTS assay to identify small molecule antagonists of the androgen receptor (AR) signaling pathway (AID 743035; active means well fitted inhibition curve with a large enough effect in the signal ratio in the repeat runs, not every such curve was filed as active; the % refers to the signal ratio)
Androgen receptor (Homo sapiens), sequence (P10275 whole entry, looked up): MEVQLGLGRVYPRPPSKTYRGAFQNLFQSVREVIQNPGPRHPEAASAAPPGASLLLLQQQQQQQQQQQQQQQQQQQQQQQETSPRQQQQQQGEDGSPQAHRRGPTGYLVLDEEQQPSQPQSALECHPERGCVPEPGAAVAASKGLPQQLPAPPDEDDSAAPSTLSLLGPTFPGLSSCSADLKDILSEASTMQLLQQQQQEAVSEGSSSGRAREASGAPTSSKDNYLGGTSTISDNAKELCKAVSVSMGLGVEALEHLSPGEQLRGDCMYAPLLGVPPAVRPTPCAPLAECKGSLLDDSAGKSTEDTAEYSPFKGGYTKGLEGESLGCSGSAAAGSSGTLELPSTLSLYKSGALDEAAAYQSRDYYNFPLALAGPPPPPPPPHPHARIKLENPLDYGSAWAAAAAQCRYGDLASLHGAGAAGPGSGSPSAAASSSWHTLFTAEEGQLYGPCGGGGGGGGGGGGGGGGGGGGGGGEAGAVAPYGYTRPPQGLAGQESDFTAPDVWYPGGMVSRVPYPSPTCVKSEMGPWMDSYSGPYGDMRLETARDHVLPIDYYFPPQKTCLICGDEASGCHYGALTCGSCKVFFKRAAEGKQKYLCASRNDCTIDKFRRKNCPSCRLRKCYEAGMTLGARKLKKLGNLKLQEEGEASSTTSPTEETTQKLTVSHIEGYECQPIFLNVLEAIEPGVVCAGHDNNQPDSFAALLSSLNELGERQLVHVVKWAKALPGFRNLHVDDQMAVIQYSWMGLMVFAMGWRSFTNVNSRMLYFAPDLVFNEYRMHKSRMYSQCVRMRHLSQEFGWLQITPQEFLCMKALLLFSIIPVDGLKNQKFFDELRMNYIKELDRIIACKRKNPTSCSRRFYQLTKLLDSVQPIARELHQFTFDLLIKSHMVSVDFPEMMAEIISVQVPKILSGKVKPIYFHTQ
Summary of the method: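 Antagonist mode: AR-bla HEK293 cells co-treated with test compounds and agonist R1881 for 16 h at 37C, 5% CO2. Beta-lactamase activity read as FRET fluorescence after 2 h room-temperature substrate loading.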

[8] = target: Androgen receptor (Homo sapiens) (UniProt P10275); test: qHTS assay to identify small molecule agonists of the androgen receptor (AR) signaling pathway (AID 743036; active means well fitted activation curve with a large enough effect in the signal ratio in the repeat runs, with a control signal flat, not every such curve was filed as active; the % refers to the signal ratio)
Summary of the method: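 Fluorescence from a beta-lactamase FRET substrate served as read-out in AR-UAS-bla GripTite HEK293 cells. Cells were treated with DMSO-dissolved compounds for 16 h at 37C, then with LiveBLAzer B/G substrate for 2 h at room temperature.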

[9] = target: Androgen receptor (Homo sapiens) (UniProt P10275); test: qHTS assay to identify small molecule agonists of the androgen receptor (AR) signaling pathway using the MDA cell line (AID 743040; further: nearly all actives have a fitted effect of over 20% in size)
Summary of the method: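 Luciferase read-out, ONE-Glo, 30 min RT. Cells: MDA-kb2 AR-luc, MMTV promoter with AR and GR response elements. Compound exposure 16 h, 37C, 0% CO2, after 5 h pre-incubation. qHTS agonist mode.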

[10] = target: Androgen receptor (Homo sapiens) (UniProt P10275); test: qHTS assay to identify small molecule antagonists of the androgen receptor (AR) signaling pathway using the MDA cell line (AID 743042; further: nearly all actives have a fitted effect of over 55% in size)
Summary of the method: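 MDA-kb2 breast carcinoma cells carrying MMTV-luciferase (AR/GR responsive) were co-treated with compounds and the agonist R1881 for 16 h at 37C. Inhibition read as ONE-Glo luminescence; CellTiter-Fluor fluorescence measured in parallel for cytotoxicity.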
On the % scale 0 is the no-effect control and ±100 the full control effect.

CCOC(=O)CCCCCCCCC(=O)OCC
inactive: Potency [1] | outcome [3] | outcome [4]
active: Potency [2] 61.1 µM

Nc1ccc(/C=C/c2ccc(N)cc2S(=O)(=O)O)c(S(=O)(=O)O)c1
inactive: Potency [1] | outcome [3] | outcome [4]

CCN(Cc1cccc(S(=O)(=O)O)c1)c1ccccc1
inactive: Potency [1] | outcome [3] | outcome [4]

CCOC(=O)OCC/C(SC(=O)OCC)=C(\C)N(C=O)Cc1cnc(C)nc1N
inactive: Potency [5] | Potency [2] | Potency [6] | outcome [3] | outcome [4]

CC(C)SCc1ccco1
inactive: Potency [5] | Potency [2] | Potency [6] | outcome [3] | outcome [4]

CC(Cl)COP(=O)(OCC(C)Cl)OCC(C)Cl (stereo not given)
active: Potency [2] 54.2 µM
inactive: Potency [1] | outcome [3] | outcome [4]

CCOc1ccc(NC(=O)OC(C)C)cc1OCC
active: Potency [2] 61.1 µM
inactive: Potency [1] | outcome [3] | outcome [4]

C=CCOC(=O)c1ccc(C(=O)OCC=C)c(C(=O)OCC=C)c1
inactive: Potency [1] | outcome [3] | outcome [4]

O=S(=O)(O)SSS(=O)(=O)O
inactive: Potency [1] | Potency [2] | outcome [3] | Potency [7] | outcome [8] | outcome [9] | outcome [4] | outcome [10]

CCC(C)(CCC(C)C)C(=O)[O-].CCC(C)(CCC(C)C)C(=O)[O-].[Zn+2] (stereo not given)
inactive: Potency [1] | Potency [2] | Potency [6] | outcome [3] | outcome [4]

C=CCOCC(CO)(COCC=C)COCC=C
inactive: Potency [1] | Potency [2] | Potency [6] | outcome [3] | outcome [4]

C[C@H]1O[C@H](O[C@H]2[C@H](O)[C@@H](O)[C@@H](O[C@H]3[C@H](O)[C@@H](O)[C@H](O)O[C@@H]3CO)O[C@@H]2CO)[C@H](O)[C@@H](O)[C@@H]1N[C@H]1C=C(CO)[C@@H](O)[C@H](O)[C@H]1O
inactive: Potency [5] | Potency [2] | Potency [6] | outcome [3] | outcome [4]

Cc1cc(O)c2c(c1)C(=O)c1cccc(O)c1C2=O
active: Potency [6] 26.7 µM
inactive: Potency [5] | outcome [3] | outcome [4]

CCCCCC1CCCC(=O)O1 (stereo not given)
inactive: Potency [1] | Potency [2] | Potency [6] | outcome [3] | outcome [4]

CCCCC(CC)C(=O)OC(C)C (stereo not given)
inactive: Potency [5] | Potency [2] | outcome [3] | outcome [4]

O=CO
inactive: viability change, negative = cytotoxic [1] -3.59% [at 7.04 µM] | activity change, negative = cytotoxicity [3] -5.92% [at 7.04 µM] | viability change, negative = cytotoxic [4] -3.77% [at 8.47 µM]

O=C(O)c1c(Cl)ccc(Cl)c1Cl
inactive: Potency [1] | Potency [2] | Potency [6] | outcome [3] | outcome [4]

CO/N=C(/C(=O)N[C@@H]1C(=O)N2C(C(=O)O)=C(Cn3nnc(C)n3)CS[C@H]12)c1csc(N)n1
inactive: Potency [1] | Potency [2] | Potency [6] | outcome [3] | outcome [4]

CCCCOC(=O)C(C)OC(=O)CCC (stereo not given)
inactive: Potency [1] | Potency [2] | outcome [3] | outcome [4]

Cc1oc(=O)oc1CN1CCN(c2cc3c(cc2F)c(=O)c(C(=O)O)c2n3C(C)S2)CC1 (stereo not given)
inactive: Potency [1] | outcome [3] | outcome [4]

CC(C)(C)c1ccc(C=O)cc1
inactive: Potency [5] | Potency [2] | Potency [6] | outcome [3] | outcome [4]

C[CH2][Ge]([Cl])([CH2]C)[CH2]C
inactive: Potency [1] | Potency [2] | Potency [6] | outcome [3] | outcome [4]

C=C[Si](C)(C)O[Si](C)(C)C=C
inactive: Potency [1] | Potency [2] | outcome [3] | outcome [4]

CC(C)COC(=O)COc1ccc(Cl)cc1Cl
inactive: Potency [1] | outcome [3] | Potency [7] | outcome [8] | outcome [9] | outcome [4] | outcome [10]

O=C(Oc1ccccc1C(=O)O)c1ccccc1O
inactive: Potency [1] | outcome [3] | outcome [4]

CC(=O)OC(C)c1ccccc1 (stereo not given)
inactive: Potency [1] | Potency [2] | outcome [3] | outcome [4]

OC[C@@H](O)[C@H](O)[C@@H](O)[C@@H](O)CO
inactive: Potency [1] | Potency [2] | Potency [6] | outcome [3] | outcome [4]
